Out of some 420,000 compounds screened, about 50,000 (12%) were called active. A call without a number means that no potency is given here. Not shown: some 26% with an inconclusive outcome. The sample holds actives, similar compounds and a random draw of the others, so the mix is not that of the screen. Unmarked numbers belong to inactive results. Calls come from the whole dose curve; as a rule, active = well fitted inhibition curve with a large enough effect; inconclusive = small, poorly fitted or top-dose-only effect; inactive = flat fitted curve, though single readings scatter.
Assay: qHTS for Inhibitors of human tyrosyl-DNA phosphodiesterase 1 (TDP1): qHTS in cells in presence of CPT; note: nearly all actives have a fitted effect of over 55% in size
Details: chicken DT40 Tdp1-/-;hTDP1 cells + 20 nM CPT, ATP luminescence, 48 h; series mostly up to 46.2 µM
How it was run: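 Cell growth measured by CellTiter-Glo luminescence after a minimum 48 h, 37 C compound exposure with 20 nM CPT in Tdp1-knockout DT40 cells stably expressing hTDP1, seeded 400/well; qHTS titration format.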
Potency is the fitted concentration of half-maximal effect.

| SMILES | Potency | activity change, negative = growth inhibition |
| --- | --- | --- |
| Cc1ccc(Cn2cc(CN3CC(N4CCN(C)CC4)CS3(=O)=O)nn2)cc1 (stereo not drawn) | inactive | – |
| Cc1ccc(NC(=O)c2oc3ccccc3c2C)c([N+](=O)[O-])c1 | inactive | – |
| C/[N+]([O-])=C\c1ccc([N+](=O)[O-])o1 | 25.9 µM (active) | – |
| CCOc1ccc(C2C(C(=O)O)c3ccccc3C(=O)N2CCN2CCOCC2)cc1 (stereo not drawn) | inactive | – |
| Cc1nc2c(c(C)nn2-c2ccccc2)c(C)c1CCC(=O)NCCc1ccc(Cl)cc1 | inactive | – |
| CC1(C(=O)NS(=O)(=O)c2ccccc2Cl)CCN1C(=O)c1cccc(F)c1 (stereo not drawn) | inactive | – |
| Nc1nonc1-n1nnc(C(=O)N/N=C/c2ccc(Cl)cc2)c1-c1ccc2c(c1)OCO2 | inactive | – |
| CC(=O)Nc1cnc(-c2ccc(O)cc2C)cn1 | 9.2 µM (active) | – |
| O=C(Nc1ccc2nc(SCC(=O)N3CCCc4ccccc43)sc2c1)c1ccc(Cl)cc1 | 5.17 µM (active) | – |
| Fc1cccc(-n2ncc3c2ncn2nc(-c4ccccc4Cl)nc32)c1 | inactive | – |
| COc1ccc(Cl)cc1NC(=O)CN1CCN(C(=O)N2CCOCC2)CC1 | inactive | – |
| CC(C)Cc1cc(C(=O)NCCc2ccccc2)no1 | inactive | – |
| COc1cccc(N2CCN(S(=O)(=O)c3ccc4c(c3)CCCN4C(C)=O)CC2)c1 | inactive | – |
| CCCCn1c(N)c(N(CC(C)C)C(=O)CN(C)S(=O)(=O)c2ccc(F)cc2)c(=O)[nH]c1=O | inactive | – |
| CC(C)N=C1CCCC1C(=S)SSC(=S)C1CCCC1=NC(C)C (stereo not drawn) | 0.0366 µM (active) | – |
| Cc1cc(C)c(C#N)c(SCc2[nH]nc3c2C(c2ccccc2)C(C#N)=C(N)O3)n1 (stereo not drawn) | inactive | – |
| CC1=CC=CC2=N/C(=N\S(=O)(=O)c3ccc(F)cc3F)c3ccccc3CN12 | inactive | – |
| COc1ccc(C(=O)O/N=C(\N)c2ccccn2)cc1[N+](=O)[O-] | inactive | – |
| Nc1nnc(SCC(=O)OCc2ccc(Cl)c(Cl)c2)s1 | inactive | – |
| COc1ccccc1NC(=O)CCN1CCN(c2ccc(Cl)cc2)CC1 | 14.6 µM (active) | – |
| CCc1cc(-c2n[nH]c(=S)n2CC(C)C)cs1 | inactive | – |
| O=C(NCC1CCCO1)c1cc(-c2ccccc2)nc2ccccc12 (stereo not drawn) | inactive | – |
| Cc1ccc(F)cc1NC(=O)N1CCCN(c2ccc(C(F)(F)F)cn2)CC1 | inactive | – |

| SMILES | Potency | activity change, negative = growth inhibition |
| --- | --- | --- |
| CCOC(=O)c1cc2c(=O)n3ccccc3nc2n(CCCOC)c1=NC(=O)C(C)Oc1ccccc1 (stereo not drawn) | inactive | – |
| CC(=O)N(Cc1cc(=O)[nH]c2ccccc12)c1ccc(C)cc1C | inactive | – |
| O=C(NCc1ccccn1)Nc1ccc(Cl)cc1 | inactive | – |
| C[n+]1ccc(C(=O)NCc2ccccc2)cc1 | inactive | – |
| CC(=O)N1CCc2c(sc(NC(=O)CCS(=O)(=O)c3ccccc3)c2C#N)C1 | 20.6 µM (active) | – |
| O=c1c(CCc2ccccc2)nc2cncnc2n1C1CC1 | inactive | – |
| C=C1O[C@@](CO)(n2cnc3c(N)ncnc32)[C@H](O)[C@@H]1O | – | 9.16% [at 92.5 µM] |
| Cn1c(=O)c2c(ncn2CC(COCc2ccccc2Cl)OCc2ccccc2Cl)n(C)c1=O (stereo not drawn) | 25.9 µM (active) | – |
| O=C(Nc1ccc(N2CCOCC2)c(Cl)c1)c1ccc(S(=O)(=O)N2CCOCC2)cc1 | inactive | – |
| CC1(C)Cc2nc3sc4c(SCC(=O)NC(c5ccccc5)c5ccccc5)ncnc4c3cc2CO1 | 8.2 µM (active) | – |
| Cc1cc(C(=O)NNC(=S)NC(C)c2ccccc2)cs1 (stereo not drawn) | 23.1 µM (active) | – |
| Cn1c(SCC(=O)N2CCCCC2)nc2c(c1=O)SCC2 | inactive | – |
| CCCCc1nnc(NC(=O)CS(=O)(=O)Cc2ccccc2)s1 | inactive | – |
| Cn1c(=NC(=O)c2ccc3c(c2)OCCO3)sc2cc(S(C)(=O)=O)ccc21 | inactive | – |
| COc1cc(Cl)c(C)cc1NC(=O)CSc1nnc(CN2CCCC2)o1 | inactive | – |
| O[C@H]1CN(Cc2cccs2)[C@@H](c2ccc(Cl)cc2)C[C@@H]1n1cc(C2CC2)nn1 | inactive | – |
| COc1cc2c(cc1NC(=O)COC(=O)/C=C/c1ccccc1)oc1ccccc12 | 20.6 µM (active) | – |
| CC(Oc1ccccc1)C(=O)N[C@@H]1C(=O)N2[C@@H]1SC(C)(C)[C@@H]2C(=O)O (stereo partly drawn) | inactive | – |
| COc1ccc2nc(N3CCN(C(=O)c4ccc([N+](=O)[O-])o4)CC3)sc2c1 | 14.6 µM (active) | – |
| O=C(c1cccc(Cl)c1)N1CCN(Cc2ccccc2)CC1 | inactive | – |
| O=c1ccc(-c2ccc(S(=O)(=O)Nc3ccccc3)o2)n[nH]1 | inactive | – |
| COc1ccc(NC(=O)CN(C)C(=O)c2cc(C)oc2C)cc1 | inactive | – |
| COCCCN(C(=O)CSCc1ccc(C)cc1)c1c(N)n(Cc2ccccc2)c(=O)[nH]c1=O | inactive | – |

| SMILES | Potency | activity change, negative = growth inhibition |
| --- | --- | --- |
| O=C1NC(c2ccc(-c3ccccc3[N+](=O)[O-])o2)C(C(=O)c2ccc(Cl)cc2)C(O)(C(F)(F)F)N1 (stereo not drawn) | 18.4 µM (active) | – |
| NS(=O)(=O)c1cc(C(=O)OCC(=O)NNC(=O)c2ccccc2)ccc1Cl | inactive | – |
| CC(=O)N1CCN(C(=O)c2cc(-c3ccc(Cl)s3)nc3ccccc23)CC1 | inactive | – |
| CCOC(=O)c1ccc(NC(=O)CSc2nnc(COc3ccccc3OC)n2C)cc1 | inactive | – |
| O=C1CC(c2c(F)cccc2Cl)C(n2cncn2)C(O)=C1C1NCCc2ccccc21 (stereo not drawn) | inactive | – |
| O=S(=O)(Nc1ccc(-c2ccc(N3CCOCC3)nn2)cc1)c1cc(Cl)ccc1Cl | inactive | – |
| CC1(C(=O)OCC(=O)Nc2ncc(Cl)cc2Cl)CC1(Cl)Cl (stereo not drawn) | inactive | – |
| COc1cc(/C=C/C(=O)OCC(=O)c2ccccc2)cc(OC)c1OC | inactive | – |
| NN=C(NN=Cc1ccccc1)c1ccccc1 | 8.2 µM (active) | – |
| Cc1nn(C)c(C)c1S(=O)(=O)N1CCc2ccccc21 | inactive | – |
| CCN(CCO)C(=S)Nc1cc(C(=O)OC)ccc1C(=O)OC | inactive | – |
| CC(C)N1CCc2c(sc(NC(=O)Cc3ccccc3)c2C#N)C1 | inactive | – |
| S=C(c1ccccc1)N1CCCC1 | inactive | – |
| CC1(OC(=O)CCc2ccccc2)C(=O)C=C2C=C(c3ccc(C#N)cc3)N(CCc3ccccn3)C=C2C1=O (stereo not drawn) | inactive | – |
| COc1ccc(CCNC(=O)COC(=O)C2CC2C)cc1 (stereo not drawn) | inactive | – |
| CCc1cc(=O)oc2c(C)c(OCC(=O)N3CC[C@@]4(O)CCCC[C@H]4C3)ccc12 | inactive | – |
| CSc1ncccc1C(=O)OCc1ccc(Br)cc1 | inactive | – |
| CCOC(=O)CN(C(=O)COc1nc(-c2ccccc2)cc(C)c1C#N)c1ccc(F)cc1 | inactive | – |
| CCCCc1nn2c(=O)cc(COC(=O)c3ccc(NC(=O)c4ccccc4C)cc3)nc2s1 | 20.6 µM (active) | – |
| C[n+]1ccc(/C=C/c2c[nH]c3ccccc23)cc1 | 1.03 µM (active) | – |
| COc1ccc(N2CCN(Cc3ccc(Br)s3)CC2)cc1 | inactive | – |
| C/C(=N\NC(=O)c1ccc2ccccc2c1)c1cccnc1 | inactive | – |
